Records with an inconclusive call do not appear. Unmarked numbers belong to inactive results. Calls of active or inactive are those of the source. The call rests on the fitted dose curve; in most records, active means well fitted activation curve with a large enough effect; inconclusive means small, poorly fitted or top-dose-only effect, or another doubt; inactive means no such curve, though single readings can be large or run the other way.
These compounds were tested against Rap guanine nucleotide exchange factor 3 (Homo sapiens) (UniProt O95398) (assay: Counterscreen qHTS for agonist of cAMP-regulated guanine nucleotide exchange factor 3 (EPAC1) (AID 1645889; further: nearly all actives have a fitted effect of over 40% in size; on activation: % of control where 0% means no effect)). Conditions: EPAC1 Rap1B-BODIPY-GDP exchange, fluorescence; series mostly up to 154 µM; activation: at the top concentration.
Source text: Assay Provider (PI): Xiaodong Cheng Ph.D. The University of Texas Medical Branch, […], TX MLPCN Grant: NS066510 In multi-cellular eukaryotic organisms, the effects of cAMP are transduced by two ubiquitously-expressed intracellular cAMP receptors, the classic protein kinase A/cAMP-dependent protein kinase (PKA/cAPK) and the more recently discovered exchange protein directly activated by cAMP/cAMP-regulated guanine nucleotide exchange factor (EPAC/cAMP-GEF). Both PKA and EPAC are ubiquitously expressed in all tissues, and an increase in intracellular cAMP levels will lead to the activation of both PKA and EPAC. Therefore, careful dissections of the individual role and relative contribution of EPAC and PKA within the overall cAMP signaling in various model systems are critical for further elucidating the mechanism of cAMP signaling. To date no EPAC-specific antagonists and agonist, as well as isoform-specific agonists have been reported, and developing EPAC-specific pharmacological probes to determine the physiological functions that EPAC play in the overall cAMP-mediated signaling remains a major challenge within the research field. Furthermore, identified regulators of EPAC may lead to new mechanism-based therapeutic strategies specifically targeting the EPAC / cAMP-signaling components as EPAC has been implicated to play important roles in major human pathological conditions such as diabetes, heart disease, and cancer. This qHTS will be used to screen the Molecular Libraries Small Molecule Repository (MLSMR) as a concentration-titration series using the NCGC unique quantitative screening (qHTS) platform to find activators for EPAC1. In addition, this assay will also be used as a counterscreen for the EPAC2 qHTS. This fluorescent based assay is developed and validated for EPAC1 that measures exchange using EPAC effector Rap1 complex with BODIPY-GDP, a GDP analog with a tethered fluorophores. Activators are identified by monitoring the change in fluorescence signal as the exchanged free BODIPY-GDP has a reduced fluorescence compared to Rap1-bound BODIPY-GDP. Increase in signal (activation) is the desired outcome for the EPAC1 agonist while no activity in this assay is desired for the EPAC2 agonist counterscreen. Reference: [1] de Rooij, J., Zwartkruis, F. J., Verheijen, M. H., Cool, R. H., Nijman, S. M., Wittinghofer, A., and Bos, J.L. (1998) Nature 396, 474-477. Kawasaki, H., Springett, G. M., Mochizuki, N., Toki, S., Nakaya, M., Matsuda, M., Housman, D. E., and Graybiel, A. M. (1998) Science 282, 2275-2279.
EPAC1 Counterscreen PROTOCOL TABLE SEQUENCE No. (e.g., 1, 2, 3, etc.); […] (e.g., Cells, Incubation, Reagent, etc.); VALUE and DESCRIPTION. 1. Reagent. 3 uL. [1x] 250 nM Rap1B-BODIPY-GDP, and 50 uM GDP. 2a. Compound. 23 nL. Control 6,572 uM cAMP (working concentration). 2b, 2c. Compound. 23 nL. Control activator and inhibitor; 234 - 30,000 uM cAMP and 16.4 - 10,000 uM. 2d. Compound. 46 nL. MLSMR follow-up library; 0.64 - 10,000 uM. 3. Time. 15 sec, 1000rpm. Centrifuge. 4. Time. 5 min. Incubation at room temperature. 5. Detector. Fluorescence. (Read 1), Ex/Em = 480 nm / 540 nm. 6. Time. 30 min. Incubation at room temperature. 7. Detector. Fluorescence. (Read 2), Ex/Em = 480 nm/ 540 nm. 8. Reagent. 1uL. Dispense either [4x] 10 uM cAMP or buffer. 9. Time. 15 sec, 1000 rpm. Centrifuge. 10. Time. 5 min. Incubation at room temperature. 11. Detector. Fluorescence. (Read 3), Ex/Em = 480 nm / 540 nm. 12. Time. 30 min. Incubation at room temperature. 13. Detector. Fluorescence. (Read 4), Ex/Em = 480 nm / 540 nm. NOTES (numbers refer to Sequence numbers above; values are from representative experiments) 1. Medium-binding black solid-bottom Greiner plates (789176-F). Dispense 3 uL of [1x] 250 nM Rap1B-BODIPY-GDP, and 50 uM GDP into columns 1 to 48. 2a. Control compound cAMP (6,572 uM, column 3, rows 1 to 32) single pin-transferred for a [final] of 50 uM. 2b. […]
Potency means the concentration at half of the fitted maximal effect.

Row | SMILES | activation | Potency
1 | CC1(Cc2ccc(Cl)cc2)C(=O)Nc2ccc(-c3cccnc3)cc21 (stereo not given) | 26.3% | –
2 | CCSc1nc2ccccc2c(OCc2ccccc2Cl)c1C(=O)OC | 22.5% | –
3 | CCOc1cc(-c2nnc(NC(=O)C3=COCCO3)o2)cc(OCC)c1OCC | 5.03% [at 30.8 µM] | –
4 | COc1ccc(/C=C/C(=O)NC2CCS(=O)(=O)C2)cc1 (stereo not given) | -10% | –
5 | COc1ccc(S(=O)(=O)N2CCCC2)cc1C(C)C | 2.24% [at 30.8 µM] | –
6 | C[C@@H](c1ccccc1)N1Cc2ccccc2Oc2cc(Br)ccc2S1(=O)=O | 24% | –
7 | Cc1ccc(S(=O)(=O)/N=C2/NC(=O)/C(=C/c3ccccc3)S2)cc1 | 7.77% | –
8 | CC(=O)NC(CCS(C)(=O)=O)C(=O)Nc1cc(C)on1 (stereo not given) | -2.3% | –
9 | CCC(C)Sc1c(C(C)C)cnc2c1c(=O)n(C)c(=O)n2C (stereo not given) | 4.73% | –
10 | Cc1nc(SC(C)C(=O)NCC2CCCO2)c2cc(-c3ccccc3)sc2n1 (stereo not given) | 22% | –
11 | O=C(Nc1cc(C(=O)Nc2ccccc2C(=O)O)cc(C(=O)Nc2ccccc2C(=O)O)c1)c1ccccc1 | 19.7% [at 30.8 µM] | –
12 | O=C(c1ccc(Br)o1)N1CCN(c2ccc3nnc(-c4ccc(F)cc4)n3n2)CC1 | 25.2% [at 30.8 µM] | –
13 | CCCCN(C(=O)CSCC(=O)Nc1ccc(C)cc1)c1c(N)n(CCCC)c(=O)[nH]c1=O | 6.23% [at 30.8 µM] | –
14 | CCOc1ccc(NC(=O)CN(C)C(=O)c2ccccc2SCc2c(C)noc2C)cc1OCC | 18% [at 30.8 µM] | –
15 | Cc1ccccc1S(=O)(=O)N1C(c2ccc(Cl)c(Cl)c2)CC=C(C(=O)O)C1c1cccc(Br)c1 (stereo not given) | 7.45% | –
16 | CCOC(=O)N1CCN(S(=O)(=O)c2cc(-c3nn4c(C)nnc4c4ccccc34)ccc2C)CC1 | 18% | –
17 | Cc1noc(C)c1CSc1ncnc2sc(C)c(C)c12 | 3.68% | –
18 | COCCn1c(SCC(=O)c2ccccc2)nc2cc(C(=O)NC3CCCC3)ccc2c1=O | 10.1% | –
19 | CCc1nc2c(OCc3ccc(C#N)cc3)cccn2c1N(C)C(=O)c1ccc(C)cc1 | 25.6% | –
20 | COc1ccc(C(C)=O)cc1COc1ccc(F)cc1 | 4.32% [at 30.8 µM] | –

Row | SMILES | activation | Potency
21 | Cc1cccn2c(=O)cc(CSc3nnc(NC(=O)COc4ccccc4)s3)nc12 | 13.3% | –
22 | CSCCC(NC(=O)c1ccc(Cl)cc1)C(=O)OCC(=O)NCc1ccco1 (stereo not given) | -1.33% [at 30.8 µM] | –
23 | CC(C)(C)c1cc(-c2csc(Nc3ccccc3)[n+]2Cc2ccc(C(=O)O)cc2)cc(C(C)(C)C)c1O | 5.97% | –
24 | O=C1NC(=Nc2ccccc2Cl)S/C1=C\c1cccc([N+](=O)[O-])c1O | -6.8% | –
25 | CCOC(=O)c1sc2nc(-c3ccco3)c3c(c2c1N)CC(C)(C)OC3 | 25.5% [at 30.8 µM] | –
26 | CCOC(=O)C1=C(C)OC(N)=C(C#N)C1c1ccc(OC)c(CSc2ccccn2)c1 (stereo not given) | 28.3% [at 30.8 µM] | –
27 | COc1ncc(-c2c(-c3ccccc3OC)sc3ccccc23)cn1 | 15.7% [at 30.8 µM] | –
28 | Cc1ccc(CNC(=O)C(=O)NCCC2CCCCN2S(=O)(=O)c2cccs2)cc1 (stereo not given) | 20.6% [at 30.8 µM] | –
29 | Cc1ccc(S(=O)(=O)N2C(c3ccc(Cl)c(Cl)c3)CC=C(C(=O)O)C2c2ccc(Cl)cc2)cc1 (stereo not given) | 2.84% | –
30 | Cc1ccc(CN(C(=O)COc2cccc(Cl)c2)c2ccccn2)o1 | 21.8% | –
31 | O=C(Cn1nnc2sc(-c3ccccc3)cc2c1=O)Nc1cccc(C(F)(F)F)c1 | 5.83% | –
32 | O=C1/C(=C/c2ccc(F)cc2)SC(=S)N1NS(=O)(=O)c1ccccc1 | 6.89% | –
33 | COc1ccccc1Sc1nc(-c2ccccc2)ncc1OC | 18.8% [at 30.8 µM] | –
34 | CCOc1ccc(C(C(=O)NC2CCCC2)N(C(=O)c2snc(C(N)=O)c2N)C2CCCC2)cc1 (stereo not given) | 21.2% | –
35 | O=C(COc1ccccc1Br)NCCC1=CCCCC1 | 20.5% [at 30.8 µM] | –
36 | CCOC(=O)/C(C#N)=C/c1ccc(N2CCCCC2)cc1 | 18.2% [at 30.8 µM] | –
37 | NNC(=O)c1cccc(COCC(F)(F)C(F)F)c1 | 9.65% | –
38 | COc1ccc(N2CCN(C(=O)c3cc(C)on3)CC2)cc1 | 4.77% | –
39 | CC(C)OC(=O)NC(c1ccccc1)C(Cl)(Cl)Cl (stereo not given) | 7.19% [at 30.8 µM] | –
40 | Cc1cc(/C=N/NC(N)=S)c(O)c(/C=N/NC(N)=S)c1 | – | 6.31 µM (active)

Reference: PubChem BioAssay (NCATS)
